High-throughput results from PubChem.
EBV LMP1 NFkB: EBV LMP1-driven NF-kappaB luciferase reporter inhibitors, primary screen, cell-based, luminescence, single point. LMP1-induced NF-kappaB luciferase reporter cells. 0.69% of 350,000 active. inhibition, % at 12.5 µM. AID 504558, 2011; in the data active = inhibition above about 41%; inconclusive = no clear call, values can overlap the other calls
EWS-Fli inh: EWS/Fli-driven NR0B1 reporter inhibitors, primary screen, A673 cells, NR0B1 luciferase, luminescence, MLPCN library | viability-normalised | inhibition, % at 12.6 µM | 0.67% of 350,000 active | AID 651661, 2012;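 active = mean inhibition of at least 50% after viability correction, with every replicate also passing that limit; inconclusive = mean reaches 50% but only one of two replicates passes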;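 also: firefly luciferase signal divided by Alamar Blue viability fluorescence both relative to DMSO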
TROY signal inh: inhibitors of TROY-driven NF-kB signaling, primary screen, Q293 LMP1-TROYcd cells, NF-kB luciferase, uHTS | 0.98% of 360,000 active | Q293 LMP1-TROYcd NF-kB luciferase reporter, 4 h | inhibition, % at 10 µM;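 active = compounds whose plate-normalised and pattern-corrected inhibition of the luciferase reporter signal at the single screening dose is 50% or more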
LGR2 inh: inhibitors of bursicon-induced LGR2 CRE-luciferase signal, primary screen, cell-based, HEK293, CRE-luciferase reporter, bursicon stimulation. bursicon-stimulated, 4 h. Drosophila bursicon receptor LGR2 (rickets). inhibition, % at 9.99 µM. AID 720647, 2013. 0.35% of 380,000 active;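 active = drop in luminescence signal, shown as inhibition above about 50% in the replicate tests, limit read from the data, passing the limit was not always enough; inconclusive = probably only some replicates passing the limit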;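 also: agonist challenge used bursicon conditioned medium at about half maximal strength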
PAX8 inh HTS: inhibitors of PAX8-driven TPO luciferase reporter, primary screen, RMG-I cells, single concentration; inhibition, % at 12.6 µM; 1.2% of 360,000 active; SteadyGlo, 24 h;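 active = mean replicate inhibition at least 60% with every replicate also reaching 60%; inconclusive = only one of the two criteria is met; inactive = mean below 60% and not all replicates reaching 60%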;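 also: luciferase light reporting Pax8 driven TPO promoter activity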
TWEAK-Fn14 inh: inhibitors of TWEAK-Fn14 signaling, primary screen, luciferase reporter cells, uHTS. TWEAK-stimulated Fn14 reporter cells, luciferase luminescence, 8 h. inhibition, % at 10 µM. 2% of 360,000 active. AID 1159606, 2016; in the data active = inhibition above about 50%
Each line names hits and unclear results; the compound was inactive in the other large screens. The list is not random: actives were taken first. Their share in the collection is about 3.2%.

CO[C@@H]1CN(C)C(=O)c2ccc(NS(=O)(=O)c3cn(C)cn3)cc2OC[C@@H](C)N(CCC(F)(F)F)C[C@@H]1C	none (no result: EBV LMP1 NFkB, TROY signal inh, TWEAK-Fn14 inh)
COc1cc(C(=O)Nc2ccc(C)cn2)ccc1OCC(=O)N1CCOCC1	none
CCC(=O)Nc1ccc2c(c1)C(=O)N(C)C[C@H](OC)[C@@H](C)CN(C(=O)c1ccncc1)[C@H](C)CO2	none (no result: EBV LMP1 NFkB, TROY signal inh, TWEAK-Fn14 inh)
COc1ccc(-c2sc3ccc(OC)cc3c2C#Cc2cncn2C)cc1	PAX8 inh HTS 64.7
COc1cc(C(=O)Nc2cc(C)ccn2)ccc1OCC(=O)N1CCOCC1	TWEAK-Fn14 inh 93 (no result: EWS-Fli inh)
O=C(Nc1ccc(Cc2nc3ccccc3s2)cc1)c1ccncc1	TWEAK-Fn14 inh 59
O=C(NC(Nc1nc2ccc([N+](=O)[O-])cc2s1)(C(F)(F)F)C(F)(F)F)c1ccccc1Cl	EBV LMP1 NFkB 52.8, TROY signal inh 65.6, PAX8 inh HTS 101.5, TWEAK-Fn14 inh 90.2
Cc1ccc(-c2cc(N)n3nc(-c4ccc(C)cc4)cc3n2)cc1	EBV LMP1 NFkB 52 (no result: EWS-Fli inh, LGR2 inh, PAX8 inh HTS)
CS(=O)(=O)c1ccc(CNC(=O)C2(C(F)(F)F)CC(CCCO)CCCO2)cc1 (stereo not given)	EWS-Fli inh 59 (no result: EBV LMP1 NFkB, TROY signal inh, TWEAK-Fn14 inh)
CC(C)C[C@H](NC(=O)c1nc[nH]c1C(=O)NC(c1ccccc1)c1ccccc1)C(=O)OC(C)(C)C	PAX8 inh HTS 67.5
COCC(=O)N1C[C@H](C)[C@H](OC)CN(C)C(=O)c2ccc(NS(C)(=O)=O)cc2OC[C@@H]1C	none (no result: EBV LMP1 NFkB, TROY signal inh, TWEAK-Fn14 inh)
Cc1cc(=O)oc2cc(Oc3ncccn3)ccc12	EBV LMP1 NFkB 44.9 (no result: EWS-Fli inh, LGR2 inh)
CC(C)c1ccc(-c2noc(C3CCCN(C(=O)c4ccc(F)cc4F)C3)n2)cc1 (stereo not given)	TWEAK-Fn14 inh 52 (no result: EWS-Fli inh, LGR2 inh, PAX8 inh HTS)
COc1ccccc1NC(=O)N1CCCCN2[C@@H](CO)[C@H](c3ccc(-c4cccc(F)c4)cc3)[C@@H]2C1	LGR2 inh 75.7 (no result: EBV LMP1 NFkB, TROY signal inh, TWEAK-Fn14 inh)
CC1(C)CC[C@]2(C(=O)O[C@@H]3O[C@H](CO)[C@@H](O)[C@H](O)[C@H]3O)CC[C@]3(C)C(=CCC4[C@@]5(C)CC[C@H](O[C@@H]6O[C@H](C(=O)O)[C@@H](O[C@H]7OC[C@@H](O)[C@@H](O)[C@@H]7O)[C@H](O)[C@H]6O)C(C)(C)C5CC[C@]43C)[C@@H]2C1 (stereo not given in full)	none
C[C@H]1CCCCO[C@@H](CN(C)S(=O)(=O)c2cccs2)[C@@H](C)CN([C@@H](C)CO)C(=O)c2cc(NC(=O)NC3CCCCC3)ccc2O1	PAX8 inh HTS 97 (no result: EBV LMP1 NFkB, TROY signal inh, TWEAK-Fn14 inh)
COc1ccc(-c2nc3c(c(SCC(=O)Nc4cccc(O)c4)n2)Cc2c(CO)cnc(C)c2O3)cc1	PAX8 inh HTS 88 (no result: EWS-Fli inh)
CNC1=C(N(C(C)=O)c2ccc(Br)cc2)C(=O)c2ccccc2C1=O	TROY signal inh 64.2, PAX8 inh HTS 105.3, TWEAK-Fn14 inh 90.8 (no result: EWS-Fli inh)
COc1ccc2cc3cc(C(=O)NCCc4ccc(OC)c(OC)c4)oc3nc2c1	TWEAK-Fn14 inh 66 (no result: EWS-Fli inh, LGR2 inh, PAX8 inh HTS)
COc1ccccc1CC(Cc1nc2ccccc2[nH]1)c1nc2ccccc2[nH]1 (stereo not given)	none
C[C@@H]1CN([C@H](C)CO)C(=O)c2cc(-c3ccc(F)cc3)cnc2O[C@H]1CN(C)Cc1cncnc1	none (no result: EBV LMP1 NFkB, TROY signal inh, PAX8 inh HTS, TWEAK-Fn14 inh)
Cc1cc(C)cc(Nc2ncc3c(n2)CCCC3=O)c1	TWEAK-Fn14 inh 71.1 (no result: EWS-Fli inh, PAX8 inh HTS)
CO[C@H]1CN(C)C(=O)c2ccc(NS(=O)(=O)c3ccccc3)cc2OC[C@@H](C)N(Cc2cccnc2)C[C@H]1C	none (no result: EBV LMP1 NFkB, TROY signal inh, TWEAK-Fn14 inh)
COc1ccc(C2=NOC(COc3ccc4c(C)cc(=O)oc4c3)C2)c(OC)c1 (stereo not given)	EWS-Fli inh 56.1 (no result: EBV LMP1 NFkB, LGR2 inh)
CC1(C)CC[C@]2(C(=O)O)CC[C@]3(C)C(=CC[C@@H]4[C@@]5(C)CC[C@H](O[C@@H]6O[C@H](C(=O)O)[C@@H](O)[C@H](O[C@@H]7OC[C@H](O)[C@H](O)[C@H]7O)[C@H]6O)C(C)(C)[C@@H]5CC[C@]43C)[C@@H]2C1	EWS-Fli inh inconclusive, TROY signal inh 87, LGR2 inh inconclusive, PAX8 inh HTS 101
NC(=O)c1ccc(NC(=O)CCc2nc3ccccc3s2)cc1	none
CNC[C@H]1Oc2cc(C#Cc3ccc(OC)cc3)ccc2S(=O)(=O)N([C@H](C)CO)C[C@@H]1C	none (no result: EBV LMP1 NFkB, TROY signal inh, PAX8 inh HTS, TWEAK-Fn14 inh)
COc1ccccc1C#Cc1ccc2c(c1)O[C@@H](CN(C)Cc1cccnc1)[C@@H](C)CN([C@@H](C)CO)S2(=O)=O	none (no result: EBV LMP1 NFkB, TROY signal inh, TWEAK-Fn14 inh)
c1csc(-c2nc(NCC3CCCO3)c3ccccc3n2)c1 (stereo not given)	none
Cn1c(=NC(=O)CCl)sc2ccccc21	EWS-Fli inh 74 (no result: PAX8 inh HTS)
O=C(Cc1ccccn1)c1ccccc1	none
COc1ccc(-c2ccc3c(c2)[C@@H]2[C@@H](CCN2C(=O)NC2CCCCC2)[C@@H](CO)N3C)cc1	PAX8 inh HTS 84.8 (no result: EBV LMP1 NFkB, TROY signal inh, TWEAK-Fn14 inh)
Cc1ccnc(NC(=O)c2cccc(S(=O)(=O)N3CCN(c4ccccc4)CC3)c2)c1	LGR2 inh inconclusive, TWEAK-Fn14 inh 72
COc1cccc(CNC(=O)C[C@H]2CC[C@@H]3[C@@H](COc4ccc(NC(=O)c5cccs5)cc4C(=O)N3C)O2)c1	none (no result: EBV LMP1 NFkB, TROY signal inh, TWEAK-Fn14 inh)
CCC(=O)N(C)/C=C1\Sc2ccccc2C1=O	EBV LMP1 NFkB 76.0 (no result: EWS-Fli inh, PAX8 inh HTS)
COC(=O)c1ccccc1NC(=S)N(Cc1ccc2c(c1)OCO2)Cc1cc2ccc(OC)cc2[nH]c1=O	EWS-Fli inh 88
O=[N+]([O-])c1ccc(-[n+]2ccc3ccccc3c2)c([N+](=O)[O-])c1	TWEAK-Fn14 inh 57
N/C(=N\OC(=O)c1cccc(F)c1)c1ccccn1	TROY signal inh 61.0, LGR2 inh inconclusive, TWEAK-Fn14 inh 84.0
C[C@@H]1CN([C@@H](C)CO)C(=O)c2cccc(NC(=O)C3CCOCC3)c2O[C@H]1CN(C)S(=O)(=O)c1cn(C)cn1	none (no result: EBV LMP1 NFkB, TROY signal inh, PAX8 inh HTS, TWEAK-Fn14 inh)
CCCCn1c(CN2CCN(c3cccc(Cl)c3)CC2)nc2c1c(=O)[nH]c(=O)n2C	EWS-Fli inh 58.3 (no result: PAX8 inh HTS)
c1ccc(-c2cnc(-c3ccccc3)nc2)cc1	LGR2 inh 56, TWEAK-Fn14 inh 67 (no result: EWS-Fli inh, PAX8 inh HTS)
COc1cc(Cl)c(S(=O)(=O)N2CCCC2)cc1Cl	none
CC(=O)NC(c1cccs1)c1cc(F)c2cccnc2c1O (stereo not given)	EBV LMP1 NFkB 53.2
C/C=C/c1ccccc1[C@H]1[C@@H](CO)N(C(=O)NC2CCCCC2)[C@H]1C#N	none (no result: EBV LMP1 NFkB, TROY signal inh, PAX8 inh HTS, TWEAK-Fn14 inh)
Cc1occc1-c1n[nH]c(=S)n1-c1ccccc1	none
COc1ccc2c3c(n(C)c2c1)[C@@H](CO)N(C)CC31CN(C(=O)c2ccccc2F)C1	none (no result: EBV LMP1 NFkB, TROY signal inh, PAX8 inh HTS, TWEAK-Fn14 inh)
COC(=O)c1ccc(C2c3[nH]c4ccccc4c3C[C@H]3C(=O)N(C)CC(=O)N23)cc1 (stereo not given in full)	none
CC1(C)CC[C@]2(C(=O)O)CC[C@]3(C)C(=CCC4[C@]56CC[C@@](O)(OC5)C(C)(C)C6CC[C@]43C)C2C1 (stereo not given in full)	TROY signal inh 65 (no result: EBV LMP1 NFkB, LGR2 inh, PAX8 inh HTS)
Cc1cc(NCCCn2ccnc2)n2ncc(-c3ccc(Cl)cc3)c2n1	TROY signal inh 70.3, TWEAK-Fn14 inh 67.8 (no result: EWS-Fli inh, LGR2 inh, PAX8 inh HTS)
O=C(NC(Nc1nc2ccc([N+](=O)[O-])cc2s1)(C(F)(F)F)C(F)(F)F)c1cccnc1	PAX8 inh HTS 93.1, TWEAK-Fn14 inh 51.4 (no result: LGR2 inh)
COc1ccc(OC)c(NC(=O)c2nc3ccccc3s2)c1	none
